Test results taken from PubChem BioAssay AID720711 (National Center for Advancing Translational Sciences (NCATS), 2013).
Screen size: about 360,000 compounds; about 290 (0.081%) were called active. Many of the other results were omitted from the sample, so actives are more common in it than they were. Values without a mark were called inactive. The call rests on the fitted dose curve; in most records, active means well fitted activation curve with a large enough effect; inconclusive means small, poorly fitted or top-dose-only effect; inactive means no such curve, though single readings can be large or run the other way.

Target: Rap guanine nucleotide exchange factor 4 (Homo sapiens) (UniProt Q8WZA2)
Sequence (Q8WZA2 whole entry, looked up): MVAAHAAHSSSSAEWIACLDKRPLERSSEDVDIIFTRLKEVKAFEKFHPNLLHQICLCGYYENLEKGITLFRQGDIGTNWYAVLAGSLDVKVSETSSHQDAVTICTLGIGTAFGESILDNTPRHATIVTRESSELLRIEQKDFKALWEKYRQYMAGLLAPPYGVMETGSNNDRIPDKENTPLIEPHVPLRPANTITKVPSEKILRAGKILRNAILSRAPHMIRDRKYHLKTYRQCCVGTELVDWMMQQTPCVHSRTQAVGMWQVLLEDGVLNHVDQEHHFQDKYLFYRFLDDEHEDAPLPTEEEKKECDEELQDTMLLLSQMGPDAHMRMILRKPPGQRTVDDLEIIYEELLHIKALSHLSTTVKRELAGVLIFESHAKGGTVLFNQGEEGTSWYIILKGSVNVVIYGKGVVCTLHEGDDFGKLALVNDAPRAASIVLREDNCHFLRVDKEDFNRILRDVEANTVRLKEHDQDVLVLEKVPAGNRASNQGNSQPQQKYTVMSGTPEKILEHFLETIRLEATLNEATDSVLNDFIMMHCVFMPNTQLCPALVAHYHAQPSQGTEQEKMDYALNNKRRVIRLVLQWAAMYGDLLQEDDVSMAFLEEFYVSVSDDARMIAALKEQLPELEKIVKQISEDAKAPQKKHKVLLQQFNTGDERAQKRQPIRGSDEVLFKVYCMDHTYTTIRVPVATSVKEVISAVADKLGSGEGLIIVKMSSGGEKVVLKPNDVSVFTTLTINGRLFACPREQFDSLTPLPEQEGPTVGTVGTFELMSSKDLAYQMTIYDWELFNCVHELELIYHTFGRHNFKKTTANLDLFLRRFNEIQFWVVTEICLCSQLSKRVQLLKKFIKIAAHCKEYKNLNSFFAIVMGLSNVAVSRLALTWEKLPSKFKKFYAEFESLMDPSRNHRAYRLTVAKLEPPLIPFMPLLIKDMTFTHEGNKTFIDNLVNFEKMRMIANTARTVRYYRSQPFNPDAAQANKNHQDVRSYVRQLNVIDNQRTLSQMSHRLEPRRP
Experiment: qHTS for Agonist of cAMP-regulated guanine nucleotide exchange factor 4 (EPAC2): primary screen; further: nearly all actives have a fitted effect of over 50% in size
Settings: biochemical qHTS; Potency: EPAC2 activation; series mostly up to 154 µM; activation: at the top concentration
From the text: In multi-cellular eukaryotic organisms, the effects of cAMP are transduced by two ubiquitously-expressed intracellular cAMP receptors, the classic protein kinase A/cAMP-dependent protein kinase (PKA/cAPK) and the more recently discovered exchange protein directly activated by cAMP/cAMP-regulated guanine nucleotide exchange factor (EPAC/cAMP-GEF). Both PKA and EPAC are ubiquitously expressed in all tissues, and an increase in intracellular cAMP levels will lead to the activation of both PKA and EPAC. Therefore, careful dissections of the individual role and relative contribution of EPAC and PKA within the overall cAMP signaling in various model systems are critical for further elucidating the mechanism of cAMP signaling. To date no EPAC-specific antagonists and agonist, as well as isoform-specific agonists have been reported, and developing EPAC-specific pharmacological probes to determine the physiological functions that EPAC play in the overall cAMP-mediated signaling remains a major challenge within the research field. Furthermore, identified regulators of EPAC may lead to new mechanism-based therapeutic strategies specifically targeting the EPAC / cAMP-signaling components as EPAC has been implicated to play important roles in major human pathological conditions such as diabetes, heart disease, and cancer.
This qHTS will be used to screen the Molecular Libraries Small Molecule Repository (MLSMR) as a concentration-titration series using the NCGC unique quantitative screening (qHTS) platform to find activators for EPAC2. In addition, this assay will also be used as a counterscreen for the EPAC1 qHTS. This fluorescent based assay is developed and validated for EPAC2 that measures exchange using EPAC effector Rap1 complex with BODIPY-GDP, a GDP analog with a tethered fluorophores. Activators are identified by monitoring the change in fluorescence signal as the exchanged free BODIPY-GDP has a reduced fluorescence compared to Rap1-bound BODIPY-GDP. […] in signal (activation) is the desired outcome for the EPAC2 agonist while no activity in this assay is desired for the EPAC1 agonist counterscreen.
[1] de Rooij, J., Zwartkruis, F. J., Verheijen, M. H., Cool, R. H., Nijman, S. M., Wittinghofer, A., and Bos, J.L. (1998) Nature 396, 474-477
[2] Kawasaki, H., Springett, G. M., Mochizuki, N., Toki, S., Nakaya, M., Matsuda, M., Housman, D. E., and Graybiel, A. M. (1998) Science 282, 2275-2279
NIH Chemical Genomics Center [NCGC]
NIH Molecular Libraries Probe Centers Network [MLPCN]
Assay Submitter (PI): Xiaodong Cheng, The University of Texas, Medical Branch
Briefly, three uL of reagents (100 nM EPAC2, 250 nM RAP1B-BODIPY-GDP, 50 uM GDP) were dispensed into a 1536-well Greiner black solid-bottom medium binding assay plate. Controls and test compounds (23 nL) were transferred to the plate via a Kalypsys pin tool equipped with a 1536-pin array. The plates were centrifuged at 1,000 rpm for 15 seconds followed by 5 minute incubation at room temperature. The assay plates were read at 5 minute intervals for 30 minutes in the ViewLux plate reader using 480nm excitation and 540nm emission filters. The results were normalized to the agonist positive control of 6.5 mM cAMP.
Potency means the concentration at half of the fitted maximal effect.

| SMILES | activation [%] | Potency |
| --- | --- | --- |
| O=C1[C@H]2[C@@H](c3ccc(C(F)(F)F)cc3)N[C@]3(CCCN(Cc4ccc(Cl)cc4)C3=O)[C@H]2C(=O)N1Cc1ccccc1 | -2.98 | – |
| CC1(C)CN(CCc2ccccc2)C(=O)[C@H]1CC(=O)Nc1ccc(Br)cc1 | 2.53 | – |
| Cc1sc2ncn(CC(=O)NCCN(C)C)c(=O)c2c1S(=O)(=O)N1CCC(C)CC1 | 1.43 | – |
| CN1C(CC(=O)Nc2ccc(Br)cc2)c2ccccc2CC1(C)C (centres undefined) | 2.28 | – |
| CCCN(CC(=O)Nc1ccc(C(N)=O)cc1)CC(=O)Nc1ccccc1C | 3.61 | – |
| CC(=O)Oc1ccc(-c2cccc(C(=O)N3CCCCC3)c2)cc1 | 4.17 | – |
| COc1ccc(C)c(Cn2c(-c3nonc3N)nc3ccccc32)c1 | -7.07 | – |
| CCOC(=O)c1cnn(Cc2ccccc2Cl)c1N | 1.13 | – |
| COc1ccc(NC(=O)CN(C)S(=O)(=O)c2ccccc2)cc1OC | 15.6 | – |
| CCOC(=O)/C(C#N)=C/c1ccc(N2CCN(Cc3ccccc3)CC2)cc1 | – | 89.1 µM (active) |
| COC(=O)[C@]12CCCCC=C1N(Cc1ccco1)C(=O)[C@H](CC(=O)NCCCCc1ccccc1)C2 | 5.99 | – |
| CN(C)NC(=O)c1csnc1-c1c(Cl)cccc1Cl | 13.8 | – |
| CCOC(=O)NC(C(F)(F)F)(C(F)(F)F)P(=O)(c1ccccc1)c1ccccc1 | 3.46 | – |
| O=C(C1CCC1)N1CCN(S(=O)(=O)c2ccc([N+](=O)[O-])cc2)CC1 | 4.71 | – |
| O=C(c1ccccc1)C(Cn1cncn1)C(Sc1ccccc1)c1ccccc1 (centres undefined) | -7.26 | – |
| COc1ccc(-c2[nH][nH]c(=O)c2NC(=O)c2ccc([N+](=O)[O-])cc2)cc1 | 2.41 | – |
| O=C1C=C(c2ccnc3cc(Cl)ccc23)C[C@@H](c2ccc3c(c2)OCO3)C1 | 3.59 | – |
| Cc1nnc(N(Cc2ccco2)C(=O)c2ccno2)s1 | 2.05 | – |
| CCCCCC(=O)N1CCN(S(=O)(=O)c2ccc3c(c2)OCCCO3)CC1 | 3.1 | – |
| N#CCCn1cnc2ccccc21 | 5.55 | – |
| O=CN1CCN(C(=O)c2ccc(Br)o2)CC1 | -4.45 | – |
| CC(=O)NC12CC3CC(C1)CC(C(=O)N1CCN(S(=O)(=O)c4cccs4)CC1)(C3)C2 | -5.25 | – |
| CCO[C@@H]1OC(C(=O)NC2CC2)=C[C@H](C)[C@H]1CCCO | 5.29 | – |
| Cn1ccs/c1=N\S(=O)(=O)c1ccc(C(C)(C)C)cc1 | -12.9 | – |
| O=C(NCCCN1CCCCC1)C1CCCN(c2ncnc3c2nc2n3CCCCC2)C1 (centres undefined) | 5.8 | – |
| CSCc1cc(N(C)C)nc(SCc2ccc(Cl)cc2Cl)n1 | 12.8 | – |
| COCCN1CCN(C(=O)c2cc(COc3ccc(F)cc3Cl)on2)CC1 | -3.51 | – |
| CCc1cccc(OC2OC(CO)C(O)C(O)C2NC(C)=O)c1 (centres undefined) | 12.7 | – |
| Cc1ccc(N=Cc2c(O)n(-c3nccs3)c(=O)c3ccccc23)c(C)c1 | – | 70.8 µM (active) |
